From PubChem BioAssay AID1159580 (chemical genetic matrix, 2015)
“And” between values parts separate entries of the source, which are not always exact repeats. Equal entries are not always repeated. About 2,000 (36%) of roughly 5,500 compounds were called active. Another 18% or so got no clear call; they are omitted. No stated cut-off is given here; in the data, active means normalized growth mostly below about 0.91 (no sharp cut-off); inconclusive means no clear call, values can overlap the other calls; inactive means mostly above about 0.92. The list shows a part of the results.

Assay: chemical genetic growth profiling, strain panel (AID 1159580);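 further: tested at 20 µM; growth read once vehicle control cultures reached saturation at 30 °C; 1 = growth at the plate median or of vehicle wells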
Settings: S. cerevisiae deletion strains, growth OD
[1] = locus YAL013W, strain DEP1, stronger effect = lower value
[2] = locus YDR150W, strain NUM1, stronger effect = lower value
[3] = locus YGR078C, strain PAC10, stronger effect = lower value
[4] = locus YMR263W, strain SAP30, stronger effect = lower value
[5] = locus YPL055C, strain LGE1, stronger effect = lower value
[6] = locus YPL241C, strain CIN2, stronger effect = lower value
[7] = locus YBR229C, strain ROT2, stronger effect = lower value
[8] = locus YDL101C, strain DUN1, stronger effect = lower value
[9] = locus YEL061C, strain CIN8, stronger effect = lower value
[10] = locus YHR030C, strain SLT2, stronger effect = lower value
[11] = locus YHR087W, strain rtc3, stronger effect = lower value
[12] = locus YJR043C, strain POL32, stronger effect = lower value
[13] = locus YJR075W, strain HOC1, stronger effect = lower value
[14] = locus YLR039C, strain RIC1, stronger effect = lower value
[15] = locus YLR058C, strain SHM2 (second series), stronger effect = lower value
[16] = locus YLR085C, strain ARP6, stronger effect = lower value
[17] = locus YLR262C, strain YPT6, stronger effect = lower value
[18] = locus YML094W, strain GIM5, stronger effect = lower value
[19] = locus YMR219W, strain ESC1, stronger effect = lower value
[20] = locus YNL153C, strain GIM3, stronger effect = lower value
[21] = locus YNL298W, strain CLA4 (second series), stronger effect = lower value
[22] = locus YNL322C, strain KRE1, stronger effect = lower value
[23] = locus YNR030W, strain Alg12, stronger effect = lower value
[24] = locus YPR135W, strain CTF4, stronger effect = lower value

Measured: normalized growth

CNC(CC(=O)O)C(=O)O (configuration not stated)
inactive: [1] 1.02 | locus YAL040C, strain CLN3, stronger effect = lower value 1.02 | locus YCL061C, strain MRC1 (second series), stronger effect = lower value 1.02 | [2] 1.03 | locus YDR363W, strain ESC2, stronger effect = lower value 1 | locus YER002W, strain NOP16, stronger effect = lower value 1 | [3] 1.02 | [4] 1.01 | locus YMR307W, strain GAS1, stronger effect = lower value 1.02 | locus YNL175C, strain NOP13, stronger effect = lower value 1.01 | locus YNL197C, strain WHI3, stronger effect = lower value 1 | locus YNL224C, strain SQS1, stronger effect = lower value 1.01 | locus YOR083W, strain WHI5 (second series), stronger effect = lower value 1.05 | [5] 1.02 | [6] 1.03

CCOC(=O)CC(=O)Nc1scc(C)c1C(=O)OCC
inactive: [1] 0.988 | [7] 0.977 | [8] 0.97 | locus YDL134C, strain PPH21, stronger effect = lower value 0.923 | [2] 0.995 | [9] 0.943 | [3] 0.947 | [10] 0.906 | [11] 0.924 | locus YJL187C, strain SWE1, stronger effect = lower value 0.958 | [12] 0.979 | [13] 0.951 | locus YKL190W, strain CNB1, stronger effect = lower value 0.97 | [14] 0.987 | [15] 0.98 | [16] 0.872 | [17] 0.994 | [18] 0.933 | [19] 0.968 | [4] 0.984 | locus YNL128W, strain TEP1, stronger effect = lower value 0.98 | [20] 0.969 | [21] 0.934 | [22] 0.957 | [23] 0.924 | [5] 0.968 | [6] 0.936 | [24] 1.14

CCOC(=O)c1c(N=Cc2cc(Br)c(Br)cc2O)sc2c1CCCC2
0.963 (inactive) and 0.697 (active): [8]
active: [1] 0.131 | [7] 0.542 | locus YDL214C, strain PRR2, stronger effect = lower value 0.667 | locus YDR477W, strain SNF1, stronger effect = lower value 0.595 | [9] 0.265 | locus YER123W, strain YCK3, stronger effect = lower value 0.541 | locus YER133W, strain GLC7, stronger effect = lower value 0.696 | locus YGR040W, strain KSS1, stronger effect = lower value 0.612 | locus YGR052W, strain FMP48, stronger effect = lower value 0.45 | [3] 0.241 | locus YGR092W, strain DBF2, stronger effect = lower value 0.173 | [10] 0.211 and 0.239 | locus YHR079C, strain IRE1, stronger effect = lower value 0.262 | locus YHR082C, strain KSP1, stronger effect = lower value 0.368 | [11] 0.554 | locus YHR205W, strain SCH9, stronger effect = lower value 0.458 | locus YJL095W, strain BCK1, stronger effect = lower value 0.314 | locus YJL157C, strain FAR1, stronger effect = lower value 0.589 | [12] 0.318 | locus YJR066W, strain TOR1, stronger effect = lower value 0.38 | [13] 0.769 | locus YKL048C, strain ELM1, stronger effect = lower value 0.629 | locus YKL067W, strain YNK1, stronger effect = lower value 0.674 | locus YKL101W, strain HSL1, stronger effect = lower value 0.555 | locus YKL203C, strain TOR2, stronger effect = lower value 0.614 | [14] 0.164 | [15] 0.916 | [16] 0.118 | locus YLR113W, strain HOG1, stronger effect = lower value 0.475 | locus YLR133W, strain CKI1, stronger effect = lower value 0.608 | [17] 0.17 | locus YLR403W, strain SFP1, stronger effect = lower value 0.525 | locus YML070W, strain DAK1, stronger effect = lower value 0.576 | [18] 0.442 | locus YMR205C, strain PFK2 (second series), stronger effect = lower value 0.635 | [19] 0.83 | [4] 0.162 | locus YNL020C, strain ARK1, stronger effect = lower value 0.51 | [20] 0.511 | locus YNL183C, strain NPR1, stronger effect = lower value 0.468 | [21] 0.652 | locus YNL307C, strain MCK1 (second series), stronger effect = lower value 0.314 | [22] 0.714 | [23] 0.533 | locus YOL006C, strain TOP1, stronger effect = lower value 0.209 | locus YOL136C, strain PFK27, stronger effect = lower value 0.577 | locus YOR061W, strain CKA2, stronger effect = lower value 0.383 | locus YOR119C, strain RIO1, stronger effect = lower value 0.63 | locus YOR231W, strain MKK1, stronger effect = lower value 0.335 | locus YPL031C, strain PHO85, stronger effect = lower value 0.561 | [5] 0.113 | locus YPL153C, strain RAD53, stronger effect = lower value 0.511 | locus YPL204W, strain HRR25, stronger effect = lower value 0.575 | [6] 0.558 | locus YPL256C, strain CLN2, stronger effect = lower value 0.458 | [24] 0.635
inactive: locus YAR019C, strain CDC15, stronger effect = lower value 0.975 | locus YBL105C, strain PKC1, stronger effect = lower value 0.97 | locus YBR135W, strain CKS1, stronger effect = lower value 0.968 | locus YBR136W, strain MEC1, stronger effect = lower value 0.97 | locus YBR160W, strain CDC28, stronger effect = lower value 0.976 | locus YDL017W, strain CDC7, stronger effect = lower value 0.976 | locus YDL028C, strain MPS1, stronger effect = lower value 0.956 | locus YDL108W, strain KIN28, stronger effect = lower value 0.959 | locus YDL132W, strain cdc53, stronger effect = lower value 0.964 | locus YDR052C, strain DBF4, stronger effect = lower value 0.971 | locus YDR054C, strain cdc34, stronger effect = lower value 0.97 | locus YDR226W, strain ADK1, stronger effect = lower value 0.975 | locus YFL009W, strain cdc4, stronger effect = lower value 0.983 | locus YFL029C, strain CAK1, stronger effect = lower value 0.977 | locus YFR003C, strain YPI1, stronger effect = lower value 0.961 | locus YFR019W, strain FAB1, stronger effect = lower value 0.804 | locus YFR028C, strain CDC14, stronger effect = lower value 0.982 | locus YGR229C, strain SMI1, stronger effect = lower value 0.969 | locus YIL147C, strain SLN1, stronger effect = lower value 0.96 | locus YJL128C, strain PBS2, stronger effect = lower value 0.959 | locus YJR016C, strain ILV3, stronger effect = lower value 0.968 | locus YJR066W, strain TOR1 (second series), stronger effect = lower value 0.724 | locus YKL193C, strain SDS22, stronger effect = lower value 0.964 | locus YMR001C, strain CDC5, stronger effect = lower value 0.975 | locus YMR277W, strain FCP1, stronger effect = lower value 0.968 | locus YNL006W, strain LST8, stronger effect = lower value 0.976 | locus YNL161W, strain CBK1, stronger effect = lower value 0.981 | locus YNL207W, strain RIO2, stronger effect = lower value 0.969 | locus YNL222W, strain SSU72, stronger effect = lower value 0.974 | locus YOL078W, strain AVO1, stronger effect = lower value 0.967 | locus YOR329C, strain SCD5, stronger effect = lower value 0.974 | locus YPL209C, strain IPL1, stronger effect = lower value 0.975 | locus YPR025C, strain CCL1, stronger effect = lower value 0.981 | locus YPR106W, strain ISR1, stronger effect = lower value 0.968 | locus YPR111W, strain DBF20, stronger effect = lower value 0.964 | strain NNK1, stronger effect = lower value 0.96 | strain TSCII, stronger effect = lower value 0.971
